Results filed as inconclusive are left out. Calls of active or inactive are those of the source. Unless noted, calls come from the whole dose curve; as a rule, active = well fitted curve in the direction sought with a large enough effect in the repeat runs; inconclusive = weak or mixed curves; inactive = no such curve, though single readings can be large; an effect the other way counts as inactive or inconclusive.
Assays:
[1] = qHTS assay to identify small molecule agonists of the peroxisome proliferator-activated receptor delta (PPARd) signaling pathway - cell viability counter screen (AID 743211); note: nearly all actives have a fitted effect of over 55% in size
Summary of the method: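 Counter screen for cytotoxicity run in parallel with the PPARd reporter screen. Beta-lactamase reporter HEK293H cells exposed to compounds 17 h; ATP-based CellTiter-Glo luminescence quantified viability.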

[2] = molecular target: Peroxisome proliferator-activated receptor delta (Homo sapiens) (UniProt Q03181); experiment: qHTS assay to identify small molecule agonists of the peroxisome proliferator-activated receptor delta (PPARd) signaling pathway (AID 743212; calls by dose curve)
Sequence of Peroxisome proliferator-activated receptor delta (Homo sapiens) (Q03181 whole entry, looked up): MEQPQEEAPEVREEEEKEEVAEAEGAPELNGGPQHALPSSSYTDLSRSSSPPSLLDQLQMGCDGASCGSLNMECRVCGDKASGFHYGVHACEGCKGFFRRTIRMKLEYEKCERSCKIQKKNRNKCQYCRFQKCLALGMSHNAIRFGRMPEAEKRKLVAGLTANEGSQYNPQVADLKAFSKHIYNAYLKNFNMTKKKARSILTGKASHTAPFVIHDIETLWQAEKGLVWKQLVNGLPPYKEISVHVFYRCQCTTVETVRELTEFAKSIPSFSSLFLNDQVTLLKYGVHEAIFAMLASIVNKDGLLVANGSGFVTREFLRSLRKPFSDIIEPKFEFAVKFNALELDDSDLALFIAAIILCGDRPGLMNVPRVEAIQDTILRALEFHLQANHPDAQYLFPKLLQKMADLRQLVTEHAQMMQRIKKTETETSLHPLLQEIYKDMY
Summary of the method: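 Read-out: beta-lactamase FRET fluorescence after 2 h room-temperature incubation with LiveBLAzer B/G substrate. Cells were HEK293H carrying a UAS-bla reporter for PPARd, treated at 37 C with DMSO-dissolved compounds.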

[3] = qHTS assay to identify small molecule antagonists of the peroxisome proliferator-activated receptor delta (PPARd) signaling pathway - cell viability counter screen (AID 743213); note: nearly all actives have a fitted effect of over 50% in size
Summary of the method: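 Viability counter-screen, qHTS format: PPARd-bla HEK293H, L165041 300 nM final, 17 h compound exposure at 37 C, CellTiter-Glo luminescence after 30 min RT.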

[4] = molecular target: Peroxisome proliferator-activated receptor delta (Homo sapiens) (UniProt Q03181); experiment: qHTS assay to identify small molecule antagonists of the peroxisome proliferator-activated receptor delta (PPARd) signaling pathway (AID 743215; active = well fitted inhibition curve with a large enough effect in the signal ratio in the repeat runs, not every such curve was filed as active; the % refers to the signal ratio;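 note: cells stimulated with agonist L165041 at 300 nM final during compound exposure; series mostly up to about 62 µM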)
Summary of the method: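 HEK293H GeneBLAzer PPARd UAS-bla reporter cells; cpd + L165041 300 nM final, 17 h 37 C; LiveBLAzer B/G FRET substrate 2 h RT; fluorescence intensity read-out. Antagonist mode.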

[5] = molecular target: Bile acid receptor (Homo sapiens) (UniProt Q96RI1); experiment: qHTS assay to identify small molecule antagonists of the farnesoid-X-receptor (FXR) signaling pathway (AID 743217; active = well fitted inhibition curve with a large enough effect in the signal ratio in the repeat runs, not every such curve was filed as active; the % refers to the signal ratio)
Sequence of Bile acid receptor (Homo sapiens) (Q96RI1 whole entry, looked up): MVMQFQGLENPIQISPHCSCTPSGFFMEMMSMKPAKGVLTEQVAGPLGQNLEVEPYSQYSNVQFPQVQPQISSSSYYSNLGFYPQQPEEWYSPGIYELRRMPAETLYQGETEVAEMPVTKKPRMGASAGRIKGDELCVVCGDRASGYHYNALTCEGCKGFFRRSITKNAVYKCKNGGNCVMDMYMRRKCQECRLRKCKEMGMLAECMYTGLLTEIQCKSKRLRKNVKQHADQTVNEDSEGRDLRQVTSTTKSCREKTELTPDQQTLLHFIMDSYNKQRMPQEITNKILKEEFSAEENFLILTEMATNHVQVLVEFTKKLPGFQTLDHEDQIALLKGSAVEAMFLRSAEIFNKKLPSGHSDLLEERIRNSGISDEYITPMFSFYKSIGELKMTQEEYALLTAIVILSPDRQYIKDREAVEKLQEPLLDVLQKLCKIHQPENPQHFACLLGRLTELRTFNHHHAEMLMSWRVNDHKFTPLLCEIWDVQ
Summary of the method: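 Read-out: beta-lactamase FRET fluorescence (LiveBLAzer B/G substrate, 2 h, room temperature) in GeneBLAzer FXR-UAS-bla HEK 293T cells. Compounds were co-dosed with 50 uM chenodeoxycholic acid (final) and incubated 16 h at 37 °C.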

[6] = molecular target: Bile acid receptor (Homo sapiens) (UniProt Q96RI1); experiment: qHTS assay to identify small molecule agonists of the farnesoid-X-receptor (FXR) signaling pathway (AID 743220; active = well fitted activation curve with a large enough effect in the signal ratio in the repeat runs, not every such curve was filed as active; the % refers to the signal ratio)
Summary of the method: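 FXR-UAS-bla HEK 293T cells carrying a UAS-driven beta-lactamase reporter were plated for 5 h at 37C/5% CO2, then exposed to DMSO-dissolved Tox21 10K compounds for 16 h at 37C. A LiveBLAzer B/G FRET substrate was loaded for 2 h at room temperature before fluorescence reading.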

[7] = qHTS assay to identify small molecule antagonists of the farnesoid-X-receptor (FXR) signaling pathway - cell viability counter screen (AID 743221; active = well fitted cell-killing curve with a large enough effect in the repeat runs, not every such curve was filed as active; note: nearly all actives have a fitted effect of over 50% in size)
Summary of the method: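 Multiplexed counter screen: viability of FXR-bla HEK 293T cells under agonist stimulation by chenodeoxycholic acid (50 uM, final) and test compound for 16 h at 37 C, measured by CellTiter-Glo luminescence in the reporter wells.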

[8] = molecular target: Vitamin D3 receptor (Homo sapiens) (UniProt P11473); experiment: qHTS assay to identify small molecule agonists of the vitamin D receptor (VDR) signaling pathway (AID 743222; calls by dose curve)
Sequence of Vitamin D3 receptor (Homo sapiens) (P11473 whole entry, looked up): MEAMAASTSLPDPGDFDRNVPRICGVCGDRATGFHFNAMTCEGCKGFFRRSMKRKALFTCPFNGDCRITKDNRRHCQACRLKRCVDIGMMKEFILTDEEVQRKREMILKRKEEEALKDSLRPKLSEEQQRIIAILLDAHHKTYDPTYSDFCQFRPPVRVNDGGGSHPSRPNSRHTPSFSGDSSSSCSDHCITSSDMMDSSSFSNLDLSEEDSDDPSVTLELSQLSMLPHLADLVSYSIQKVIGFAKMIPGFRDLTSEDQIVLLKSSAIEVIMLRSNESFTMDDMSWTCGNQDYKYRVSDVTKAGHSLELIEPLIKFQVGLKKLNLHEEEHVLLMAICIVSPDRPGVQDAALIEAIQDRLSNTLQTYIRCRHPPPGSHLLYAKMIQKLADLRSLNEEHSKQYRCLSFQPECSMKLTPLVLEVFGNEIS
Summary of the method: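 Beta-lactamase reporter readout (LiveBLAzer B/G FRET, 2 h RT) in VDR-bla cells after 16 h compound treatment at 37C, 5% CO2; cells pre-incubated 4 h before pin transfer of DMSO solutions.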

[9] = molecular target: Vitamin D3 receptor (Homo sapiens) (UniProt P11473); experiment: qHTS assay to identify small molecule antagonists of the vitamin D receptor (VDR) signaling pathway (AID 743223; active = well fitted inhibition curve with a large enough effect in the signal ratio in the repeat runs, not every such curve was filed as active; the % refers to the signal ratio)
Summary of the method: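 Cells carrying a VDR-driven beta-lactamase reporter (VDR-bla) were co-treated with compound and 3 nM final 1alpha,25-dihydroxyvitamin D3 for 16 h at 37C; reporter activity was measured as FRET substrate fluorescence after 2 h at room temperature.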

[10] = qHTS assay to identify small molecule agonists of the vitamin D receptor (VDR) signaling pathway - cell viability counter screen (AID 743224); note: series mostly up to about 63 µM; nearly all actives have a fitted effect of over 50% in size
Summary of the method: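 Cytotoxicity counter screen: VDR-bla cells, 16 h compound exposure at 37C, 5% CO2; CellTiter-Glo luminescence, 30 min RT, same wells as bla read.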

[11] = qHTS assay to identify small molecule antagonists of the vitamin D receptor (VDR) signaling pathway - cell viability counter screen (AID 743225); note: nearly all actives have a fitted effect of over 50% in size
Summary of the method: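 HEK293T VDR-bla; cpd + 1a,25-(OH)2D3 3 nM final, 16 h 37C/5% CO2; B/G FRET substrate 2 h RT; then CellTiter-Glo 30 min RT, luminescence.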

[12] = qHTS assay to identify small molecule agonists of the NFkB signaling pathway - cell viability counter screen (AID 1159515; calls by dose curve; note: series mostly up to about 61 µM; nearly all actives have a fitted effect of over 55% in size)
Summary of the method: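 ME-180 NFkB-bla cells, 2,000/well; overnight attach; compound 5 hr, 37 C/5% CO2; LiveBLAzer substrate 1.5 hr RT; then CellTiter-Glo in same wells, 30 min RT, luminescence read.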

[13] = qHTS assay to identify small molecule agonists of the endoplasmic reticulum stress response signaling pathway - cell viability counter screen (AID 1159517; calls by dose curve)
Summary of the method: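 Steps: seed 1,500 ESRE-bla HeLa cells per well; incubate overnight at 37 C, 5% CO2; add compounds in DMSO for 5 hr; run FRET substrate 2 hr RT; add CellTiter-Glo, wait 30 min, read luminescence.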

[14] = qHTS assay to identify small molecule antagonists of the retinoid-related orphan receptor gamma (ROR-gamma) signaling pathway - cell viability counter screen (AID 1159520); note: nearly all actives have a fitted effect of over 50% in size
Summary of the method: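 Tet-on ROR gamma CHO cells were given compounds for 2 hr, then doxycycline hyclate at 1 uM final, and incubated 16 hr at 37 C. Viability was measured as ATP content by CellTiter-Glo luminescence.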

[15] = molecular target: Nuclear receptor ROR-gamma (Homo sapiens) (UniProt P51449); experiment: qHTS assay to identify small molecule antagonists of the retinoid-related orphan receptor gamma (ROR-gamma) signaling pathway (AID 1159521)
Summary of the method: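 Cells were plated, rested 4 h at 37 C, exposed to compounds for 2 h, then given 1 uM final doxycycline hyclate to induce RORγ expression. After 16 h, ONE-Glo luminescence from the ROR response element reporter was measured.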

[16] = qHTS assay to identify small molecule agonists of the AP-1 signaling pathway - cell viability counter screen (AID 1159525; calls by dose curve; note: nearly all actives have a fitted effect of over 55% in size)
Summary of the method: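 Same-well cytotoxicity counter screen of the Tox21 10K library in ME-180 cells. The readout is ATP-dependent luminescence after 5 h compound treatment. Data are normalised to DMSO and tetra n-octyl ammonium bromide controls.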

[17] = qHTS assay to identify small molecule agonists of the AP-1 signaling pathway (AID 1159526; calls by dose curve)
[18] = qHTS assay to identify small molecule agonists of the farnesoid-X-receptor (FXR) signaling pathway - cell viability counter screen (AID 743218); note: nearly all actives have a fitted effect of over 45% in size
Summary of the method: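 Luminescence from CellTiter-Glo, read after 30 min at RT, reports viability of GeneBLAzer FXR-UAS-bla HEK 293T cells treated 16 h with compounds in the wells used for the beta-lactamase reporter.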

Measured: Potency

CC[C@H](C)[C@@H](C(=O)O)n1sc2ccccc2c1=O
not listed: [18]
inactive: all other assays above

CN(C)C/C=C(/c1ccc(Br)cc1)c1cccnc1
not listed: [1] | [2] | [4] | [5] | [6]
inactive: all other assays above

O=C(O)COC(=O)Cc1ccccc1Nc1c(Cl)cccc1Cl
not listed: [5] | [6] | [11]
inactive: all other assays above

CC[C@H](C)[C@H](N)C(=O)O
not listed: [2] | [3] | [4] | [5] | [6]
inactive: all other assays above

From PubChem BioAssay (Tox21)
